Here are results for 1 sequence from PMC7862700, “An all-to-all approach to the identification of sequence-specific readers for epigenetic DNA modifications on cytosine”.

Experiment in all cases: DAPPL (digital affinity profiling via proximity ligation, sequencing); 10 mM Tris-HCl pH 7.5, 50 mM NaCl, 1 mM DTT, 4% glycerol, room temperature, 30 min; GST-TFs on glutathione beads, 16-mer random dsDNA library, 0.1% formaldehyde crosslink after washing; high values mean tight binding
The target in experiment [1] is T1, FLI1 (Homo sapiens, UniProt Q01543 1-452).
T1 sequence: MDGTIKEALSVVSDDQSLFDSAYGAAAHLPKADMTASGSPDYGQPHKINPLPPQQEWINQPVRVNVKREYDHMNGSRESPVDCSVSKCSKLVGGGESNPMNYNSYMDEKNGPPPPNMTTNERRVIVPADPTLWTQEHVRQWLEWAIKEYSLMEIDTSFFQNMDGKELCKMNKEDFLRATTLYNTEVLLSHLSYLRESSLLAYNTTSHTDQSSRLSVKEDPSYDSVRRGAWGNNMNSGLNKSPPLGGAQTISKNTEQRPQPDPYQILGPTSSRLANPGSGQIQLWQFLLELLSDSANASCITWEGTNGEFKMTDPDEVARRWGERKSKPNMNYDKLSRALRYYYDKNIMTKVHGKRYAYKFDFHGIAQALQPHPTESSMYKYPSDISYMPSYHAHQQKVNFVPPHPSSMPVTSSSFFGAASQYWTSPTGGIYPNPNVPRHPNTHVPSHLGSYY
The conditions noted are these: protein: recombinant; tags: N-terminal GST; dsDNA, one strand shown. A digest of the protocol: (§1)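 Binding signal is given per hexamer as its read frequency for a factor divided by its frequency in the tag-only sample. GST-fused human transcription factors were expressed in yeast, captured on glutathione beads, barcoded with DNA and pooled with that sample, then incubated with 200 nmole of a 16-mer random double-stranded DNA library in Tris/NaCl/DTT/glycerol buffer for 30 min at room temperature. The pools were then washed, crosslinked, proximity-ligated, amplified by PCR and sequenced on an Illumina NextSeq500.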

For experiment [2], the target named is T2, ELK1 (Homo sapiens, UniProt P19419 1-428).
T2 sequence: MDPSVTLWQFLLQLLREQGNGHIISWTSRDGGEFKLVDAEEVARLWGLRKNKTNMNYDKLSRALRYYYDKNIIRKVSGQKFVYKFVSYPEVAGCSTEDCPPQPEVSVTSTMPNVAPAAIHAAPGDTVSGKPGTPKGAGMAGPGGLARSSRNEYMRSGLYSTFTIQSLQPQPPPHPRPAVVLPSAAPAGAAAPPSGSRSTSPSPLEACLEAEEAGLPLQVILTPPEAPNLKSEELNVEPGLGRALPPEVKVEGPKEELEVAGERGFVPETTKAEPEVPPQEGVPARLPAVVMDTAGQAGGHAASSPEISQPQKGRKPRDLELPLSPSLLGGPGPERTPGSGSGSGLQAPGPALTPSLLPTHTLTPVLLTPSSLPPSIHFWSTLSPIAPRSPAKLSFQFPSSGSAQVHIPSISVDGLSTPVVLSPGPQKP
The settings on record: protein: recombinant; tags: N-terminal GST; dsDNA, one strand shown. Summed up:
as §1

In experiment [3] the target is T3, GABPA (Homo sapiens, UniProt Q06546 1-454).
T3 sequence: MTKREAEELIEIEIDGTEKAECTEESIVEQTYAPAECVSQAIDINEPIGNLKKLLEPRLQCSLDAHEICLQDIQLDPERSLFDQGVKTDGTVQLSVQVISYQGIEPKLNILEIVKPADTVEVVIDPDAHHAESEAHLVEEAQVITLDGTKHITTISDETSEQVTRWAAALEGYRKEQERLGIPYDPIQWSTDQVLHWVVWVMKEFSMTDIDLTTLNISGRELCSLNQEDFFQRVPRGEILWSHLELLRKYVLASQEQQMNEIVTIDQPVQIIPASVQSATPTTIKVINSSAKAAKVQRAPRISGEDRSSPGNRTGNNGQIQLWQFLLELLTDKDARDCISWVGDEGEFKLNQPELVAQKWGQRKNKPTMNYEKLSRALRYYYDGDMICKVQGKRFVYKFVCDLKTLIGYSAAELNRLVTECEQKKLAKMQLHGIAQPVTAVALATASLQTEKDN
The settings on record: protein: recombinant; tags: N-terminal GST; dsDNA, one strand shown. Summed up:
as §1

For experiment [4], the target named is T4, ERG (Homo sapiens, UniProt P11308 1-479).
T4 sequence: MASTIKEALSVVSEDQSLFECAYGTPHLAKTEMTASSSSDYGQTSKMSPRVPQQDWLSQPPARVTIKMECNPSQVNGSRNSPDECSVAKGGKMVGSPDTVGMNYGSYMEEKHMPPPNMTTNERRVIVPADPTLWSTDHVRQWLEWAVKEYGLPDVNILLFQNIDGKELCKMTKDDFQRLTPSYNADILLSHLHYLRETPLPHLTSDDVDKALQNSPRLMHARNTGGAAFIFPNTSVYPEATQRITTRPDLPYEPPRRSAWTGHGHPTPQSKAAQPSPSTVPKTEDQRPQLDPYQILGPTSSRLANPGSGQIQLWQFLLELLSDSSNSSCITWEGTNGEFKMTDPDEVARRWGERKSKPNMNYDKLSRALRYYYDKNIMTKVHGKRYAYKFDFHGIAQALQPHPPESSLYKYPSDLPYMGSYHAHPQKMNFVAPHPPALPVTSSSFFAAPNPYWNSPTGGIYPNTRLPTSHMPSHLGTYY
The conditions noted are these: protein: recombinant; tags: N-terminal GST; dsDNA, one strand shown. Summed up:
as §1

In experiment [5] the target is ELF1 (Homo sapiens, UniProt P32519 1-619). The settings on record: protein: recombinant; tags: N-terminal GST; dsDNA, one strand shown. A digest of the protocol:
as §1

Experiment [6] addresses T5, EHF (Homo sapiens, UniProt Q9NZC4 1-300).
T5 sequence: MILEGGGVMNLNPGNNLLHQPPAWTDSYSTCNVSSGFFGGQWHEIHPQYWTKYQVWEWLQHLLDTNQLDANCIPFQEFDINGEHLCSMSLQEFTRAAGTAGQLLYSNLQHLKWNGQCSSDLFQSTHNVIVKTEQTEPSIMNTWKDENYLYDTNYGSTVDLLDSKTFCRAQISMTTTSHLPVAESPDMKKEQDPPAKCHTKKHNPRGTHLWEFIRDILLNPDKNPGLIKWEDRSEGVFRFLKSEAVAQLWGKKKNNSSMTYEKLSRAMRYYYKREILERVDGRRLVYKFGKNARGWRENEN
The settings on record: protein: recombinant; tags: N-terminal GST; dsDNA, one strand shown. A digest of the protocol:
as §1

The target of experiment [7] is SPI1 (Homo sapiens, UniProt P17947 1-270). The settings on record: protein: recombinant; tags: N-terminal GST; dsDNA, one strand shown. A digest of the protocol: as §1
Experiment [8] concerns the target SPIB (Homo sapiens, UniProt Q01892 1-262). The conditions noted are these: protein: recombinant; tags: N-terminal GST; dsDNA, one strand shown. A digest of the protocol: as §1
Experiment [9] concerns the target T6, ELK3 (Homo sapiens, UniProt P41970 1-407).
T6 sequence: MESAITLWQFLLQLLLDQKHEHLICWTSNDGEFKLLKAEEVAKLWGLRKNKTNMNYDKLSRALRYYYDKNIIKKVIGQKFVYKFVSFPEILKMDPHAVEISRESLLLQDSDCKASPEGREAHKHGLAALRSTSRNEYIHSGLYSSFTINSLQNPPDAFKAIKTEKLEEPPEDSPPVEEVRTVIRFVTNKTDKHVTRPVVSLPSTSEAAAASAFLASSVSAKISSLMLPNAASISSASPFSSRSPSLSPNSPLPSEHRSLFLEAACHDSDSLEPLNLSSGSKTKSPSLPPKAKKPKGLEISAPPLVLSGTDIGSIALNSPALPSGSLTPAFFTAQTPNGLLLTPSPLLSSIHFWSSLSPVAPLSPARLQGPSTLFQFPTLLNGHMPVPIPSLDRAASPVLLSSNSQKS
The settings on record: protein: recombinant; tags: N-terminal GST; dsDNA, one strand shown. A digest of the protocol:
as §1

The target of experiment [10] is T7, FEV (Homo sapiens, UniProt Q99581 1-238).
T7 sequence: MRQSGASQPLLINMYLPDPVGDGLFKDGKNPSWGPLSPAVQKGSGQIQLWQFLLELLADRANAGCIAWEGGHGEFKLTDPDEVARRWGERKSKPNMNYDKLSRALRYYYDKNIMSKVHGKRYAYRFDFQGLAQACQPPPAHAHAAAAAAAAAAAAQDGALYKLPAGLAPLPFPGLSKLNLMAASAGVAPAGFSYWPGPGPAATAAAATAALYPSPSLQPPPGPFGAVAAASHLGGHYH
The conditions noted are these: protein: recombinant; tags: N-terminal GST; dsDNA, one strand shown. A digest of the protocol: as §1

Experiment [11] has as its target ETV5 (Homo sapiens, UniProt P41161 1-510). The conditions noted are these: protein: recombinant; tags: N-terminal GST; dsDNA, one strand shown. A digest of the protocol: as §1
The target of experiment [12] is HSF1 (Homo sapiens, UniProt Q00613 1-529). The settings on record: protein: recombinant; tags: N-terminal GST; chain copies: 3; dsDNA, one strand shown. A digest of the protocol:
as §1

Experiment [13] addresses T8, SPIC (Homo sapiens, UniProt Q8N5J4 1-248).
T8 sequence: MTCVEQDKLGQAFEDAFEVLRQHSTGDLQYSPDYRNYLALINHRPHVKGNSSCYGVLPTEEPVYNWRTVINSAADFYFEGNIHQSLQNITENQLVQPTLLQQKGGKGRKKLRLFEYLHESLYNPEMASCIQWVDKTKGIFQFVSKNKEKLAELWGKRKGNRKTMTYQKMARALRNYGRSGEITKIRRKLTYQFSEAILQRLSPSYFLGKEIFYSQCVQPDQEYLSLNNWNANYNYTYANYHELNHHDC
The settings on record: protein: recombinant; tags: N-terminal GST; dsDNA, one strand shown. A digest of the protocol:
as §1

Experiment [14] deals with ELF4 (Homo sapiens, UniProt Q99607 1-663). The conditions noted are these: protein: recombinant; tags: N-terminal GST; dsDNA, one strand shown. Summed up: as §1
Experiment [15] deals with T9, ELK4 (Homo sapiens, UniProt P28324-2 1-405).
T9 sequence: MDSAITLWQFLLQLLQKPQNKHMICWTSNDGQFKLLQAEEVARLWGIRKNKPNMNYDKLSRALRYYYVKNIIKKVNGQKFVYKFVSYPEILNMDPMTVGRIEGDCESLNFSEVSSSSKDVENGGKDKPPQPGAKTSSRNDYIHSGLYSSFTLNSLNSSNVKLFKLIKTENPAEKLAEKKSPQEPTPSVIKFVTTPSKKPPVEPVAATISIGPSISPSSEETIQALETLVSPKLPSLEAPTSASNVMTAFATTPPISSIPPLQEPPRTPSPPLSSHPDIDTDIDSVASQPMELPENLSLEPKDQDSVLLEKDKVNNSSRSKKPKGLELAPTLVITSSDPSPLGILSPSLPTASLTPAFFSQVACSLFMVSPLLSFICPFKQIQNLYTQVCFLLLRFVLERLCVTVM
The conditions noted are these: protein: recombinant; tags: N-terminal GST; dsDNA, one strand shown. A digest of the protocol:
as §1

Experiment [16] deals with T10, ETV2 (Homo sapiens, UniProt O00321 1-342).
T10 sequence: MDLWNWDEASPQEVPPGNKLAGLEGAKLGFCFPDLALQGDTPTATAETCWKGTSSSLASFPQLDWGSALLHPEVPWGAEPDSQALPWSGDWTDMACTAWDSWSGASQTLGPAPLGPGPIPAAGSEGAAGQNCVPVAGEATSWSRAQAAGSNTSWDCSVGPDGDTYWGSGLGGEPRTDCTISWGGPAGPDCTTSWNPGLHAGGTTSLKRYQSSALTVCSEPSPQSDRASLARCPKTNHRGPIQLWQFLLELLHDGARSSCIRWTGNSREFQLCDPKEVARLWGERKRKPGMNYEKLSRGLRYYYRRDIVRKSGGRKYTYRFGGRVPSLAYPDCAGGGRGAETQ
The settings on record: protein: recombinant; tags: N-terminal GST; dsDNA, one strand shown. Summed up:
as §1

The target of experiment [17] is T11, ELF3 (Homo sapiens, UniProt P78545 1-371).
T11 sequence: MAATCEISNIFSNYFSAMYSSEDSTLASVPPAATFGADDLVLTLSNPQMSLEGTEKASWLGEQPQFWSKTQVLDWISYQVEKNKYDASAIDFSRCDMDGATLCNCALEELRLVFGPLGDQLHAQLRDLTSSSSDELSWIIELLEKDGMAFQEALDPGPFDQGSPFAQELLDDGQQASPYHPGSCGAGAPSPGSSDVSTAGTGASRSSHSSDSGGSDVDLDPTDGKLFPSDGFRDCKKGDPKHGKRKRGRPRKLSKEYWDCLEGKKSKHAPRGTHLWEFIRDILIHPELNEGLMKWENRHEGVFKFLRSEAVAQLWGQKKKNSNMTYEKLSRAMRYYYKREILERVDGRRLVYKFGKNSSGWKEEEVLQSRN
The settings on record: protein: recombinant; tags: N-terminal GST; dsDNA, one strand shown. Summed up: as §1

For experiment [18], the target named is CRX (Homo sapiens, UniProt O43186 1-299). The settings on record: protein: recombinant; tags: N-terminal GST; dsDNA, one strand shown. Summed up:
as §1

The target of experiment [19] is ETV1 (Homo sapiens, UniProt P50549 1-477). The conditions noted are these: protein: recombinant; tags: N-terminal GST; dsDNA, one strand shown. A digest of the protocol: as §1
ETV1, sequence (P50549 whole entry): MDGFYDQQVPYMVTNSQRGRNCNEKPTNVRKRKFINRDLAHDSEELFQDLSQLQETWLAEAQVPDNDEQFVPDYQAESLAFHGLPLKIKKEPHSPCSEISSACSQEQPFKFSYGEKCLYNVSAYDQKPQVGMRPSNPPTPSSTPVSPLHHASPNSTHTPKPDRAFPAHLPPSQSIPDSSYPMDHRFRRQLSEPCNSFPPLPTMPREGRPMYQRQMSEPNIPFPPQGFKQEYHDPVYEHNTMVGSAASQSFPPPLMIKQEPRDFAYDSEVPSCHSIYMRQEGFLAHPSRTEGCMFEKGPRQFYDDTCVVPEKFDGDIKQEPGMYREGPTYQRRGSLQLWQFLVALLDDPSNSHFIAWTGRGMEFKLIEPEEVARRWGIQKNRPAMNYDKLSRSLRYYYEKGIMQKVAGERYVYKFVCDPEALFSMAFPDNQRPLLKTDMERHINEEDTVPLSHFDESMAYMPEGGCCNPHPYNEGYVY

ELF1, sequence (P32519 whole entry): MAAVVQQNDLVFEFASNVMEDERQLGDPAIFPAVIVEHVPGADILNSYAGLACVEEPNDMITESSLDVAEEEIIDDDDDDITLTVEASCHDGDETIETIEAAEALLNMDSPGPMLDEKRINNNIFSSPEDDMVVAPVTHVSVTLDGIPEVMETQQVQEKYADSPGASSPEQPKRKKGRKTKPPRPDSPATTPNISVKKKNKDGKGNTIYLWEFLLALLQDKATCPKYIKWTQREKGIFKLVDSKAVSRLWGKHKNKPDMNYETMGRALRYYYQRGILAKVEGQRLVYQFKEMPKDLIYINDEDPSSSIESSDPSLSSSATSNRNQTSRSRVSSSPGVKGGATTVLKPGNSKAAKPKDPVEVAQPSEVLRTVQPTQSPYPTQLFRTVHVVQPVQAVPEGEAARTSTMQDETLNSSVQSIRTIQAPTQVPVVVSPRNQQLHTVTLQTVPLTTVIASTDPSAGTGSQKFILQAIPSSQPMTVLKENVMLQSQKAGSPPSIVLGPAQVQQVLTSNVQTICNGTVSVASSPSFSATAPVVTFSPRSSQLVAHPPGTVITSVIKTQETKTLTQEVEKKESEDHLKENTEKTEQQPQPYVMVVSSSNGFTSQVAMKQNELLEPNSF
ELF4, sequence (Q99607 whole entry): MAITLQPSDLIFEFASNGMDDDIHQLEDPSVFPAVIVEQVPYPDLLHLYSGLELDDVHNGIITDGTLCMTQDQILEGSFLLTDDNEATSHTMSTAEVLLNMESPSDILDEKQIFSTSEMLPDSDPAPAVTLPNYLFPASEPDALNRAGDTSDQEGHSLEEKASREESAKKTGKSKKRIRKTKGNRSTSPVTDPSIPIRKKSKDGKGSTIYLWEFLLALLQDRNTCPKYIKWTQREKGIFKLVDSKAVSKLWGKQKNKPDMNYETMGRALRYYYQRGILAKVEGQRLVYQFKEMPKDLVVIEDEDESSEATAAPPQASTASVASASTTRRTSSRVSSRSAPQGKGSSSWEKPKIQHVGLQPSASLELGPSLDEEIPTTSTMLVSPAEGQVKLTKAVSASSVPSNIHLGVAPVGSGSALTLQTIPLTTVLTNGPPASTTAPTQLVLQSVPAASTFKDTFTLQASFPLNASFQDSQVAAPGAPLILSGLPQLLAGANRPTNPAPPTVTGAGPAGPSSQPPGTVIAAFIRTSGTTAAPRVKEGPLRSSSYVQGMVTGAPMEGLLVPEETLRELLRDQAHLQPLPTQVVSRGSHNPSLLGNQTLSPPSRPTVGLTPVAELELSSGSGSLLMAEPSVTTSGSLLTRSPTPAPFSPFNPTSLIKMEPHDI
CRX, sequence (O43186 whole entry): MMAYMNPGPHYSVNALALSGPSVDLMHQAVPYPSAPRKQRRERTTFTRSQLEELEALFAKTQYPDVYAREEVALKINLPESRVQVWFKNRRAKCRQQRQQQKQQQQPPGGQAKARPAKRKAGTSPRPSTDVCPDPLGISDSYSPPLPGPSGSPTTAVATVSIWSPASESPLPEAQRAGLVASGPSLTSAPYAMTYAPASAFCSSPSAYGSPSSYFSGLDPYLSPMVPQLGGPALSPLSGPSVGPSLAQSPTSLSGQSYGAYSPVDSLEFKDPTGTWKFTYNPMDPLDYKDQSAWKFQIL
HSF1, sequence (Q00613 whole entry): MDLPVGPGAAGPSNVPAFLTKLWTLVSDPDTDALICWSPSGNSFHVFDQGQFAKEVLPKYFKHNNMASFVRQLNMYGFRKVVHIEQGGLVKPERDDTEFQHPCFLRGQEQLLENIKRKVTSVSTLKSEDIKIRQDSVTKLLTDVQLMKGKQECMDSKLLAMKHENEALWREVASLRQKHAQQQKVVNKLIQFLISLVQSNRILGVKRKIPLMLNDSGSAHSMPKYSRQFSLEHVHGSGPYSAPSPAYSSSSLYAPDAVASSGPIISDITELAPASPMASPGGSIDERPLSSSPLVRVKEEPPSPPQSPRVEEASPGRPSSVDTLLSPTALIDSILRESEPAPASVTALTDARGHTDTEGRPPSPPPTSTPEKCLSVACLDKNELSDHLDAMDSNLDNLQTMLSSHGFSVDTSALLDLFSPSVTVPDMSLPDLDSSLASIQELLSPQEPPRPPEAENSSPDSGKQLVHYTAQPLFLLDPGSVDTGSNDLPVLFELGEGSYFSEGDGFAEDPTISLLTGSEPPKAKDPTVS
ETV5, sequence (P41161 whole entry): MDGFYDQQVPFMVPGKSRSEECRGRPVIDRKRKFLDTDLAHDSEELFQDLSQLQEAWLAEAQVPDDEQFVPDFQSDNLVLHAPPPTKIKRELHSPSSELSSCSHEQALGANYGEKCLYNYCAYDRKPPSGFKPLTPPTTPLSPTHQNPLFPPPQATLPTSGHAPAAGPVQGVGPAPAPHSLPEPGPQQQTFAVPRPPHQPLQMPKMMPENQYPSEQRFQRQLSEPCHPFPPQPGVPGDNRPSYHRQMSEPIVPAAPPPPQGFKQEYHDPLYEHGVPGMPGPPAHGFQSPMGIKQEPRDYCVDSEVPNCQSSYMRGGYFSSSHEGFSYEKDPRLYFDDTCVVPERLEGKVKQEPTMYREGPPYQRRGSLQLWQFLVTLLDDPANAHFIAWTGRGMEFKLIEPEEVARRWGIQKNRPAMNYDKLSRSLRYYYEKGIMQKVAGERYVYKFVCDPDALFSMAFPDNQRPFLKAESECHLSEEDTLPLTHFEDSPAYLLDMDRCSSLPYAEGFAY
SPIB, sequence (Q01892 whole entry): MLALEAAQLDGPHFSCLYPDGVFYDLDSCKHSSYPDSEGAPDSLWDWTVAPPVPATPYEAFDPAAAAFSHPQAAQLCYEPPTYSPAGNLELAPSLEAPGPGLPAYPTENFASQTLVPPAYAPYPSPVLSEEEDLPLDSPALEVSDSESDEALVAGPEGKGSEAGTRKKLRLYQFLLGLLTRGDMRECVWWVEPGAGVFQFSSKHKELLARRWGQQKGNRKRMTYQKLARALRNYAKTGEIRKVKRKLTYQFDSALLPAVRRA

As for AGCTCA, the binding signal in [1] was 1.07 fold enrichment (6-mer frequency, TF over GST control); in experiment [2] it was 1.1 fold enrichment (6-mer frequency, TF over GST control); in [3], 1.15 fold enrichment (6-mer frequency, TF over GST control); in [4], 1.08 fold enrichment (6-mer frequency, TF over GST control); in experiment [5] it was 1.2 fold enrichment (6-mer frequency, TF over GST control); in experiment [6], 1.21 fold enrichment (6-mer frequency, TF over GST control). Besides, the binding signal was 1.06 fold enrichment (6-mer frequency, TF over GST control) in [7]; 1.17 fold enrichment (6-mer frequency, TF over GST control) in [8]; 1.12 fold enrichment (6-mer frequency, TF over GST control) in [9]; 1.08 fold enrichment (6-mer frequency, TF over GST control) in experiment [10]; 1.1 fold enrichment (6-mer frequency, TF over GST control) in experiment [11]; 1.22 fold enrichment (6-mer frequency, TF over GST control) in experiment [12]. Moreover, the binding signal was 1.08 fold enrichment (6-mer frequency, TF over GST control) in experiment [13]; 1.16 fold enrichment (6-mer frequency, TF over GST control) in experiment [14]; 1.27 fold enrichment (6-mer frequency, TF over GST control) in experiment [15]; 1.25 fold enrichment (6-mer frequency, TF over GST control) in experiment [16]; 1.11 fold enrichment (6-mer frequency, TF over GST control) in experiment [17]; 1.45 fold enrichment (6-mer frequency, TF over GST control) in experiment [18]. For the same sequence, the binding signal in experiment [19] was 1.24 fold enrichment (6-mer frequency, TF over GST control).
